Tested on: BMX
Details: concentration: 1 μM, replicates: in singlicate; n = 1
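Also: KINOMEscan kinase panel screen.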

SMILES	%Inh [%]
O=C(Nc1n[nH]c2nc(-c3ccccc3O)ccc12)C1CC1 [SB-711880]	0
CCn1c(-c2nonc2N)nc2c(-c3ccccc3)ncc(OCCCN)c21.O=C(O)C(F)(F)F.O=C(O)C(F)(F)F [GSK260205]	0
Cc1ccc(NC(=O)c2ccnc(N3CCCCC3)c2)cc1-c1ccc(C(=O)NCC2CC2)cc1 [GW775610]	0
O=C(O)C(F)(F)F.O=c1[nH]ccc2nc(N[C@@H]3CCNC3)nc(Nc3ccc4c(c3)S(=O)(=O)CC4)c12 [GSK2181306]	24
Cc1ccccc1CC(=O)N1CCc2cc(-c3cn(C)c4ncnc(N)c34)ccc21 [GSK2603346]	2
Cc1ccc(O)cc1Nc1ccnc2cc(-c3ccc(CN4CCCCC4)o3)ccc12 [GW557777]	50
COc1ccc(C2=C(Nc3cccc(O)c3)C(=O)NC2=O)cc1 [SB-390766]	0
Cc1ccc(O)cc1Nc1ccnc2ccc(C(C)(C)C)cc12 [GW856805]	19
O=C(Nc1n[nH]c2nc(-c3ccccc3)ccc12)C1CC1 [SB-708999]	9
NCCC(NC(=O)c1cc(Br)c(-c2ccnc3[nH]ccc23)s1)c1ccccc1.O=C(O)C(F)(F)F.O=C(O)C(F)(F)F (centres unmarked) [GSK1307810]	25
CCOc1nccc(-c2c(-c3ccc(F)cc3)ncn2C2CCNCC2)n1 [SB-249175]	12
CN1CCN(Cc2ccc(NC(=O)Nc3ccc(N(C)c4ccnc(Nc5ccc(CS(C)(=O)=O)cc5)n4)cc3)cc2)CC1.Cl [GW827654]	69
Cn1cc(-c2ccc3c(c2)CCN3C(=O)Cc2cc(F)cc(F)c2F)c2c(N)ncnc21 [GSK2634140]	11
Cl.Cl.NCC(NC(=O)c1cc(-c2cccnc2)c(-c2ccnc3[nH]ccc23)s1)c1ccccc1 (centres unmarked) [GSK1323434]	36
Cc1ccc(NC(=O)c2cccc(N3CCCCC3)c2)cc1-c1ccc(C(=O)NCC2CC2)cc1 [GSK1917008]	26
Cc1nn2c(=O)cc(N3CCO[C@H](C)C3)nc2n1Cc1cccc(Cl)c1Cl [GSK2373693]	15
Cl.N#CCc1ccc(Nc2nccc(Nc3ccc(Oc4ccccc4)cc3)n2)cc1 [GW639905]	34
Cn1cc(-c2cnc(N)c3c(-c4ccc5c(c4)CCN5C(=O)Cc4ccccc4)csc23)cn1 [GSK2593074]	57
CC(=O)Nc1cn2nc(Oc3cccc(NC(=O)c4cccc(C(F)(F)F)c4)c3)ccc2n1	25
O=C(Nc1n[nH]c2cc(-c3cccs3)ccc12)C1CC1 [SB-731284]	11
CN(c1ccc(NC(=O)Nc2cccc(Cl)c2)cc1)c1ccnc(N)n1.Cl [GW830707]	0
CCn1cnc2c(NCc3ccccc3)ncnc21 [SKF-96418]	0
CC(C)(C)c1ccc(C(=O)Nc2cn3cc(-n4ccnc4)ccc3n2)cc1	0
COc1cc(Nc2nccc(N3CCC(NS(=O)(=O)c4ccc(NC(C)=O)cc4)CC3)n2)cc(OC)c1OC [GSK1379825]	32
CCNC(=O)/C=C/c1n[nH]c2cc(Sc3ccccc3C(=O)NC)ccc12	18

Tested on: BRAF
Details: concentration: 1 μM, replicates: in singlicate; n = 1

SMILES	%Inh [%]
CN(c1ccc2c(c1)nc(NCc1ccccc1)n2C)c1ccnc(Nc2ccc(CS(C)(=O)=O)cc2)n1.Cl [GW811603]	96.8
COc1cccc(C2=C(Nc3cccc(O)c3)C(=O)NC2=O)c1 [SB-390771]	0
O=C(Nc1c(F)cccc1F)c1cc(C(=O)c2ccccc2F)c[nH]1 [GSK1326180]	0
CC(C)c1nc(-c2ccc(F)c(NS(=O)(=O)c3c(F)cccc3F)c2)c(-c2ccnc(Nc3ccc(N4CCOCC4)nc3)n2)s1 [GSK1804250]	99.9
Cl.O=C(Nc1ccc(Oc2ccc3[nH]c(NC(=O)c4ccco4)nc3c2)cc1)Nc1cc(C(F)(F)F)ccc1F [GW683134]	69
c1ccc(Oc2ccc(Nc3ccnc4cc(-c5ccc(CN6CCCCC6)o5)ccc34)cc2)nc1 [GW567143]	2
N#CC1(c2cccc(C(=O)Nc3cccc(Oc4ccc5nc(NC(=O)C6CC6)sc5n4)c3)c2)CC1	99.9
CNc1nccc(-c2ccc3c(N)n[nH]c3c2)n1 [GSK2206003]	0
COc1cccc(NC(=O)NCCNc2ccnc(Nc3ccc(F)cc3)n2)c1 [GSK1379879]	0
Cc1cccc(Nc2nc(N[C@H]3CCCC[C@H]3N)ncc2C(N)=O)c1.Cl [GSK986310]	0
COC(=O)Nc1nc2cc(Oc3ccc(NC(=O)Nc4cccc(SC)c4)cc3)ccc2[nH]1.Cl [GW697999]	83
CN(c1ccc(NC(=O)N2CCN(CCCN3CCOCC3)CC2)cc1)c1ccnc(Nc2ccc(CS(C)(=O)=O)cc2)n1.Cl [GW830899]	0
O=C(Nc1n[nH]c2nc(-c3ccccc3O)ccc12)C1CC1 [SB-711880]	0
CCn1c(-c2nonc2N)nc2c(-c3ccccc3)ncc(OCCCN)c21.O=C(O)C(F)(F)F.O=C(O)C(F)(F)F [GSK260205]	0
Cc1ccc(NC(=O)c2ccnc(N3CCCCC3)c2)cc1-c1ccc(C(=O)NCC2CC2)cc1 [GW775610]	77
O=C(O)C(F)(F)F.O=c1[nH]ccc2nc(N[C@@H]3CCNC3)nc(Nc3ccc4c(c3)S(=O)(=O)CC4)c12 [GSK2181306]	0
Cc1ccccc1CC(=O)N1CCc2cc(-c3cn(C)c4ncnc(N)c34)ccc21 [GSK2603346]	0
Cc1ccc(O)cc1Nc1ccnc2cc(-c3ccc(CN4CCCCC4)o3)ccc12 [GW557777]	22
COc1ccc(C2=C(Nc3cccc(O)c3)C(=O)NC2=O)cc1 [SB-390766]	6

SMILES	%Inh [%]
Cc1ccc(O)cc1Nc1ccnc2ccc(C(C)(C)C)cc12 [GW856805]	63
O=C(Nc1n[nH]c2nc(-c3ccccc3)ccc12)C1CC1 [SB-708999]	4
NCCC(NC(=O)c1cc(Br)c(-c2ccnc3[nH]ccc23)s1)c1ccccc1.O=C(O)C(F)(F)F.O=C(O)C(F)(F)F (centres unmarked) [GSK1307810]	0
CCOc1nccc(-c2c(-c3ccc(F)cc3)ncn2C2CCNCC2)n1 [SB-249175]	5
CN1CCN(Cc2ccc(NC(=O)Nc3ccc(N(C)c4ccnc(Nc5ccc(CS(C)(=O)=O)cc5)n4)cc3)cc2)CC1.Cl [GW827654]	0
Cn1cc(-c2ccc3c(c2)CCN3C(=O)Cc2cc(F)cc(F)c2F)c2c(N)ncnc21 [GSK2634140]	0
Cl.Cl.NCC(NC(=O)c1cc(-c2cccnc2)c(-c2ccnc3[nH]ccc23)s1)c1ccccc1 (centres unmarked) [GSK1323434]	21
Cc1ccc(NC(=O)c2cccc(N3CCCCC3)c2)cc1-c1ccc(C(=O)NCC2CC2)cc1 [GSK1917008]	88
Cc1nn2c(=O)cc(N3CCO[C@H](C)C3)nc2n1Cc1cccc(Cl)c1Cl [GSK2373693]	2
Cl.N#CCc1ccc(Nc2nccc(Nc3ccc(Oc4ccccc4)cc3)n2)cc1 [GW639905]	0
Cn1cc(-c2cnc(N)c3c(-c4ccc5c(c4)CCN5C(=O)Cc4ccccc4)csc23)cn1 [GSK2593074]	0
CC(=O)Nc1cn2nc(Oc3cccc(NC(=O)c4cccc(C(F)(F)F)c4)c3)ccc2n1	99.7
O=C(Nc1n[nH]c2cc(-c3cccs3)ccc12)C1CC1 [SB-731284]	68
CN(c1ccc(NC(=O)Nc2cccc(Cl)c2)cc1)c1ccnc(N)n1.Cl [GW830707]	0
CCn1cnc2c(NCc3ccccc3)ncnc21 [SKF-96418]	9
CC(C)(C)c1ccc(C(=O)Nc2cn3cc(-n4ccnc4)ccc3n2)cc1	19
COc1cc(Nc2nccc(N3CCC(NS(=O)(=O)c4ccc(NC(C)=O)cc4)CC3)n2)cc(OC)c1OC [GSK1379825]	14
CCNC(=O)/C=C/c1n[nH]c2cc(Sc3ccccc3C(=O)NC)ccc12	11

Reference: publication PMC5540273 (PLoS ONE, 2017)
